According to PubChem BioAssay (NCI):
About 79,000 compounds went through this panel and 15% of them were active in at least one assay; those are over-represented in the sample as a whole. A number with no mark means an inactive call. Activity calls are given as the source filed them. No stated cut-off is given here; in the data, active means growth inhibition above about 70%; inactive means the rest.

Assay: NCI Yeast Anticancer Drug Screen. Data for the mec2-1 strain (AID 157)
Settings: S. cerevisiae mec2-1 strain, at 50.0 µM, active compounds read high
In short: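 Growth inhibition is read against vehicle-treated controls after compound exposure of the mec2-1 yeast strain, which is defective in DNA damage repair or cell cycle control.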

First: COc1cc2c(cc1OC)C(=O)C(C1CCCCC1)NC2 (stereo not given)
Second: COc1cc2c(cc1OC)C1C(=O)c3c(O)cc4c(c3OC1CO2)C=CC(C)(C)O4 (stereo not given)
The growth inhibition of the first is lower: 9.85% for the first, 10.3% for the second.

Going from Fc1ccccc1-c1nc2ccccc2s1 to Cn1cc(-c2ccccc2)cc1-c1ccccc1, the growth inhibition rises from 3.75% to 6.6%.

Going from CCOc1ccc(NC(=S)NC=C(C(N)=O)C(N)=O)cc1 to CCOC(=O)C(/C=N/C(=S)Nc1c(C)cccc1C)=C(/O)c1ccccc1, the growth inhibition rises from -41.3% to -21.6%.

Going from O=c1oc2ccccc2c(O)c1C(c1cccc(C(c2c(O)c3ccccc3oc2=O)c2c(O)c3ccccc3oc2=O)c1)c1c(O)c2ccccc2oc1=O to Clc1ccc(Nc2ncnc3oc(-c4ccccc4)c(-c4ccccc4)c23)cc1, the growth inhibition falls from 37.5% to 13%.

Going from CCC(=O)Oc1cccc2ccccc12 to Cc1ccc2c(c1-c1ccccc1)C(=O)OC2, the growth inhibition rises from -26.9% to -3.05%.

Compared with Cc1cc(C)nc(NS(=O)(=O)c2ccc(NC(=O)C(Cl)(Cl)Cl)cc2)n1, COc1ccc(S(=O)(=O)O)cc1NS(=O)(=O)c1ccc(C)cc1 is higher in growth inhibition: -24.6% for the first, 18.9% for the second.

Going from OCC[N+]12CCCN1CCC2 to CN1C/C(=C\c2ccc(C(=O)O)cc2)C(=O)/C(=C/c2ccc(C(=O)O)cc2)C1, the growth inhibition rises from -27% to 5.35%.

Compared with COc1ccc(/C=C/C(=O)N(C)C)cc1, COC(=O)C1=CC(O)CCC1c1ccc(OC)cc1 (stereo not given) is lower in growth inhibition: 5.65% for the first, -10.7% for the second.

Compared with CC(C)(C)NC(=O)c1cccc(C(=O)NC(C)(C)C)n1, Cc1cccc(NC(=O)/C(=N\NC(C)(C)C)C2NC(=S)NC2=O)c1C (stereo not given) is lower in growth inhibition: -8% for the first, -29.8% for the second.

Compared with Cc1sc2nc3n(c(=O)c2c1C)N=C(c1ccc([N+](=O)[O-])cc1)CS3, COC(=O)c1nc2nnc(N)n2c(-c2ccc(Cl)cc2)c1C is higher in growth inhibition: -14.9% for the first, 11.1% for the second.

First: CCCCCCC1OCC(C)([N+](=O)[O-])CO1 (stereo not given)
Second: Cc1ncc([N+](=O)[O-])n1CCNC(=O)CCn1ccnc1[N+](=O)[O-]
The growth inhibition of the first is higher: -8.8% for the first, -43.7% for the second.

Compared with CN1Cc2ccccc2[C@H]2C(c3ccccc3)=NN(c3ccccc3)[C@H]21, CC(C)(C)NNC(=O)/C(=C/c1ccc(Oc2ccc(Cl)c(Cl)c2)cc1)NC(=O)c1ccccc1 is lower in growth inhibition: 26.9% for the first, 1.1% for the second.

Compared with CC(=O)OCC1OC(n2nc(C#N)c(C#N)n2)C(OC(C)=O)C1OC(C)=O (stereo not given), COC(=O)c1nc(N)nc(C(=O)OC)c1C(=O)c1ccco1 is lower in growth inhibition: -3% for the first, -4.25% for the second.

Going from COc1ccc(OC)c(C(=O)C=C(C(F)(F)F)C(F)(F)F)c1 to COc1ccc2c3ccc4c(c3n(C)c2c1)C(=O)c1ccccc1C4=O, the growth inhibition falls from -0.95% to -36.2%.

Compared with Cc1cc(Cl)cc(CN(C)Cn2c(=O)cc[nH]c2=O)c1O, Cc1nc2sccn2c1C(=O)NC(=O)Nc1ccc(Cl)cc1 is lower in growth inhibition: -7.65% for the first, -14.8% for the second.

Compared with N#CC(N)(C(=O)CCC(=O)Nc1cccc(Cl)c1)c1ccc(Cl)cc1 (stereo not given), N[C@@H](CCC(=O)NC(Cc1ccccc1)C(=O)NCP(=O)(O)O)C(=O)O (stereo not given in full) is lower in growth inhibition: 12.6% for the first, -17.9% for the second.

First: CCOC(=O)/C(N=O)=C(/C)O
Second: COC(=N)CC(=O)C(C)(C)C
The growth inhibition of the first is higher: 5.9% for the first, -15.9% for the second.

First: CC1(C)CC(=O)C2(C)C(C1O)C2C1C2C(O)C(C)(C)CC(=O)C21C (stereo not given)
Second: CCCCSCc1nc2nc(Cl)c(Cl)nc2[nH]1
The growth inhibition of the first is higher: 3.25% for the first, -37.2% for the second.

First: NC1=NC=NCN1c1ccc(N)cc1
Second: Nc1nc(Sc2ccc([N+](=O)[O-])c3nonc23)c2[nH]cnc2n1
The growth inhibition of the first is lower: -2.65% for the first, 7.25% for the second.

With O=c1nc(OCCO)c([N+](=O)[O-])c(C(Cl)(Cl)Cl)[nH]1 the growth inhibition was 89.5% (active).
For C/C=C(/C)C(=O)O[C@H]1C[C@@H]2[C@@H](O)c3occ(C)c3C[C@]2(C)[C@@H](C)C1, the growth inhibition was 92.4% (active).

Assay: NCI Yeast Anticancer Drug Screen. Data for the sgs1 mgt1 strain (AID 161);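 further: 0% = growth of cultures given vehicle only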
Settings: S. cerevisiae sgs1 mgt1 strain, at 50.0 µM, active compounds read high
In short: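 Compounds are added to genetically altered yeast, and growth is compared with cultures given vehicle alone to give percent inhibition.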

Going from COc1cc2c(cc1OC)C(=O)C(C1CCCCC1)NC2 (stereo not given) to COc1cc2c(cc1OC)C1C(=O)c3c(O)cc4c(c3OC1CO2)C=CC(C)(C)O4 (stereo not given), the growth inhibition rises from 8.9% to 14.3%.

First: Fc1ccccc1-c1nc2ccccc2s1
Second: Cn1cc(-c2ccccc2)cc1-c1ccccc1
The growth inhibition of the first is higher: 19.3% for the first, -4.5% for the second.

First: CCOc1ccc(NC(=S)NC=C(C(N)=O)C(N)=O)cc1
Second: CCOC(=O)C(/C=N/C(=S)Nc1c(C)cccc1C)=C(/O)c1ccccc1
The growth inhibition of the first is higher: -10.7% for the first, -26.1% for the second.

First: O=c1oc2ccccc2c(O)c1C(c1cccc(C(c2c(O)c3ccccc3oc2=O)c2c(O)c3ccccc3oc2=O)c1)c1c(O)c2ccccc2oc1=O
Second: Clc1ccc(Nc2ncnc3oc(-c4ccccc4)c(-c4ccccc4)c23)cc1
The growth inhibition of the first is lower: -2.7% for the first, 1.3% for the second.

Going from CCC(=O)Oc1cccc2ccccc12 to Cc1ccc2c(c1-c1ccccc1)C(=O)OC2, the growth inhibition rises from -14.8% to 2.15%.

Compared with Cc1cc(C)nc(NS(=O)(=O)c2ccc(NC(=O)C(Cl)(Cl)Cl)cc2)n1, COc1ccc(S(=O)(=O)O)cc1NS(=O)(=O)c1ccc(C)cc1 is higher in growth inhibition: -35.4% for the first, 15.9% for the second.

Going from OCC[N+]12CCCN1CCC2 to CN1C/C(=C\c2ccc(C(=O)O)cc2)C(=O)/C(=C/c2ccc(C(=O)O)cc2)C1, the growth inhibition rises from -21.4% to 28.1%.

First: COc1ccc(/C=C/C(=O)N(C)C)cc1
Second: COC(=O)C1=CC(O)CCC1c1ccc(OC)cc1 (stereo not given)
The growth inhibition of the first is higher: -0.15% for the first, -13.2% for the second.

Going from CC(C)(C)NC(=O)c1cccc(C(=O)NC(C)(C)C)n1 to Cc1cccc(NC(=O)/C(=N\NC(C)(C)C)C2NC(=S)NC2=O)c1C (stereo not given), the growth inhibition falls from -0.3% to -38.5%.

First: Cc1sc2nc3n(c(=O)c2c1C)N=C(c1ccc([N+](=O)[O-])cc1)CS3
Second: COC(=O)c1nc2nnc(N)n2c(-c2ccc(Cl)cc2)c1C
The growth inhibition of the first is lower: -10.1% for the first, 7.25% for the second.

Compared with CCCCCCC1OCC(C)([N+](=O)[O-])CO1 (stereo not given), Cc1ncc([N+](=O)[O-])n1CCNC(=O)CCn1ccnc1[N+](=O)[O-] is lower in growth inhibition: -1.1% for the first, -49.6% for the second.

First: CN1Cc2ccccc2[C@H]2C(c3ccccc3)=NN(c3ccccc3)[C@H]21
Second: CC(C)(C)NNC(=O)/C(=C/c1ccc(Oc2ccc(Cl)c(Cl)c2)cc1)NC(=O)c1ccccc1
The growth inhibition of the first is higher: 59.2% for the first, 2.1% for the second.

Going from CC(=O)OCC1OC(n2nc(C#N)c(C#N)n2)C(OC(C)=O)C1OC(C)=O (stereo not given) to COC(=O)c1nc(N)nc(C(=O)OC)c1C(=O)c1ccco1, the growth inhibition rises from 3.15% to 30.3%.

Compared with COc1ccc(OC)c(C(=O)C=C(C(F)(F)F)C(F)(F)F)c1, COc1ccc2c3ccc4c(c3n(C)c2c1)C(=O)c1ccccc1C4=O is lower in growth inhibition: -3.8% for the first, -53% for the second.

First: Cc1cc(Cl)cc(CN(C)Cn2c(=O)cc[nH]c2=O)c1O
Second: Cc1nc2sccn2c1C(=O)NC(=O)Nc1ccc(Cl)cc1
The growth inhibition of the first is higher: 2.7% for the first, -2.75% for the second.

Compared with N#CC(N)(C(=O)CCC(=O)Nc1cccc(Cl)c1)c1ccc(Cl)cc1 (stereo not given), N[C@@H](CCC(=O)NC(Cc1ccccc1)C(=O)NCP(=O)(O)O)C(=O)O (stereo not given in full) is lower in growth inhibition: 7.7% for the first, -45.9% for the second.

First: CCOC(=O)/C(N=O)=C(/C)O
Second: COC(=N)CC(=O)C(C)(C)C
The growth inhibition of the first is higher: 4.8% for the first, -13.7% for the second.

First: CC1(C)CC(=O)C2(C)C(C1O)C2C1C2C(O)C(C)(C)CC(=O)C21C (stereo not given)
Second: CCCCSCc1nc2nc(Cl)c(Cl)nc2[nH]1
The growth inhibition of the first is higher: -5.3% for the first, -23.9% for the second.

Compared with NC1=NC=NCN1c1ccc(N)cc1, Nc1nc(Sc2ccc([N+](=O)[O-])c3nonc23)c2[nH]cnc2n1 is lower in growth inhibition: 3.85% for the first, -20.4% for the second.

In the case of O=c1nc(OCCO)c([N+](=O)[O-])c(C(Cl)(Cl)Cl)[nH]1, the growth inhibition is reported as 81.7% (active).
For C/C=C(/C)C(=O)O[C@H]1C[C@@H]2[C@@H](O)c3occ(C)c3C[C@]2(C)[C@@H](C)C1, the growth inhibition was 91.6% (active).
